Experimental data published in publication PMC4336329 (PLoS ONE, 2015).
Hit rate of the full screen: of about 310,000 compounds, about 14,000 (4.5%) showed an effect of 50% or more. Effects have a minus sign here. The list comes from a sample in which strong results are over-represented; it also holds similar structures and randomly drawn compounds.

The compounds below were run against human ether-à-go-go-related gene (hERG) potassium channel (human, UniProt Q12809) (assay: primary screen, population patch clamp on CHO cells stably expressing hERG; higher = less effect of the substance).
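Also: peak tail current of the secondary pulse compared with the same well before compound.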

Chain of human ether-à-go-go-related gene (hERG) potassium channel (Q12809 whole entry, looked up): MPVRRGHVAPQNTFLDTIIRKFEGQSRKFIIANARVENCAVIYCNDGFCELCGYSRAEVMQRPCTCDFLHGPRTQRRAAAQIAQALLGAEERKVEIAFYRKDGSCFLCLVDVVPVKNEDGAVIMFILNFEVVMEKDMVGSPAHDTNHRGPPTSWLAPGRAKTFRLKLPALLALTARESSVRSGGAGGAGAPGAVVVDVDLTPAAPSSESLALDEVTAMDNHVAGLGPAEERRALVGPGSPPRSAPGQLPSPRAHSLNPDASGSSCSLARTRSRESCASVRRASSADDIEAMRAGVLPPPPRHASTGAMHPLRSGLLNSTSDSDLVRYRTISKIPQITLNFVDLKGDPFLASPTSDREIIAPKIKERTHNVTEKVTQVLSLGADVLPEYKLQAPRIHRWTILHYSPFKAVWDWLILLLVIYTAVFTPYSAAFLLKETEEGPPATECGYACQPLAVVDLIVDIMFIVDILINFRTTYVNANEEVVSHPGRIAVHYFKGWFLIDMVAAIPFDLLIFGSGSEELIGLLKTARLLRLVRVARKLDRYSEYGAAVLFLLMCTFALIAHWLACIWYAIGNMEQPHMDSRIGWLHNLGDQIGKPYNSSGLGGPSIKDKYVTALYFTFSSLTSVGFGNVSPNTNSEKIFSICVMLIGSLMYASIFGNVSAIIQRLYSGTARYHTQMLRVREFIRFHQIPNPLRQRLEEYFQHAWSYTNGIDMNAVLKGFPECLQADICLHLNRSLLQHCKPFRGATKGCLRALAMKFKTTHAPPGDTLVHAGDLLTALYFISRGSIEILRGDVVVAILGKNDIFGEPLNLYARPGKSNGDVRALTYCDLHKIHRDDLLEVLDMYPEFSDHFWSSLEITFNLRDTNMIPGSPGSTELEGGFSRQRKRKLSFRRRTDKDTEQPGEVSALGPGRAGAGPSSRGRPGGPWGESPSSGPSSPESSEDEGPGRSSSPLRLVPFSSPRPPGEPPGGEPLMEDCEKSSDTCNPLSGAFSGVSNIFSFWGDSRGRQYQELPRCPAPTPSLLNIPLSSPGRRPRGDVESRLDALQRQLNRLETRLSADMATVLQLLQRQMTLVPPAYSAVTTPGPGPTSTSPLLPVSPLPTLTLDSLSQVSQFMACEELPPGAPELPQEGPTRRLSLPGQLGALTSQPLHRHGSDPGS

| Structure (SMILES) | hERG current change (%, negative = inhibition) at 10uM [%] |
| --- | --- |
| Cc1ccc(CN2CCN(Cc3cc4ccccc4o3)CC2CCO)cc1 (stereo not shown) | -43.1 |
| CCCCN(C(=O)c1ccco1)C1CCS(=O)(=O)C1 (stereo not shown) | 0.36 |
| O=C(CCC(=O)N1CCN(c2ccc(F)cc2)CC1)c1ccc(Cl)cc1 | -55.8 |
| COc1ccc(-n2c(COc3ccc(C)cc3)nnc2SCc2ccc(C#N)cc2)cc1 | -29.6 |
| O=C(NCCCN1CCOCC1)C(=O)NCC1OCCN1S(=O)(=O)c1ccc(F)cc1 (stereo not shown) | -10.2 |
| Cc1ccc(OCC(=O)Nc2ccc3c(c2)nc(CCN2CCN(C)CC2)n3C)cc1 | -55.6 |
| O=C(c1cnn2c(C(F)(F)F)cc(-c3ccc(F)cc3)nc12)N1CCc2ccccc2C1 | -3.83 |
| Cc1cc(C)c(C#N)c(N2CCN(C(=O)C3COc4ccccc4O3)CC2)n1 (stereo not shown) | -75.4 |
| CCCN1C2CCCC1CC(NC(=O)c1ccccc1OC)C2 (stereo not shown) | -3.42 |
| Cc1oc(-c2cccs2)nc1CN1CCN(Cc2ccc(F)c(F)c2)C(CCO)C1 (stereo not shown) | -47.2 |
| CN(C)S(=O)(=O)c1ccc2c(c1)C(CC(=O)O)NC2=O (stereo not shown) | 6.72 |
| Cc1cccc(C)c1NC(=O)C1(N(Cc2ccco2)C(=O)c2ccccn2)CCCC1 | 5.95 |
| Oc1cccnc1Sc1cccc(C(F)(F)F)c1 | 18.6 |
| COc1ccc([N+](=O)[O-])cc1NC1CCN(C(=O)c2cccs2)CC1 | -85.7 |
| Cc1cc(C)n2nc(C(=O)OCC(=O)N3C(C)CCCC3C)nc2n1 (stereo not shown) | 21.5 |
| CCOCCCNCc1ccc(OCc2ccc(F)cc2)c(OC)c1.Cl | -33.6 |
| Cn1nc([N+](=O)[O-])nc1N1CCOCC1 | 23.7 |
| O=C(N/N=C\c1cccc(F)c1)c1ccc(-c2ccccc2)cc1 | 27 |
| CNc1nc(SC(C)C(=O)Nc2ccc(Cl)c(Cl)c2)nc(N2CCOCC2)n1 (stereo not shown) | 19.6 |
| O=C(CSc1ccc2nnc(-c3ccccc3)n2n1)N1CCCc2ccccc21 | -62.7 |
| CCc1ccc(NC(=O)c2cc(-c3ccc(OC)cc3)on2)cc1 | -0.467 |
| CCOC(=O)C1(Cc2ccccc2)CCCN(Cc2ccc(OCC)c(CO)c2)C1 (stereo not shown) | -52.3 |

| Structure (SMILES) | hERG current change (%, negative = inhibition) at 10uM [%] |
| --- | --- |
| O=C(NCCCN1CCN(c2ccccc2)CC1)Nc1ccccc1C(F)(F)F | -49.3 |
| COC(=O)c1cccc(C(=O)N2CCCC(C(=O)c3cc(F)ccc3F)C2)c1 (stereo not shown) | -21 |
| COc1ccc(/C=C2/C(=O)N=C(N)N2C)cc1OC | 7.3 |
| CC1=C(C(=O)NC2CC(C)(C)Cc3c2cnn3-c2cccc(F)c2)OCCO1 (stereo not shown) | -43.5 |
| Cc1ccc(C(=O)N/C(=C\c2cccc([N+](=O)[O-])c2)C(=O)Nc2cccc(C(=O)O)c2)cc1 | 15.2 |
| COc1ccc(CNC(=O)CN(Cc2ccccc2F)C(=O)c2csnn2)cc1 | -32.7 |
| COc1cccc(OC)c1C(=O)Nc1ccccc1N1CCCC1 | -74.6 |
| Cc1ccc(NC(=S)N(CCN2CCOCC2)Cc2ccccc2F)cc1Cl | -12.3 |
| Cc1ccc(NC(=O)c2nsc(Cl)c2Cl)cc1 | 5.34 |
| COc1ccc(C(=O)N/N=C/c2ccc(OC)c(COc3ccccc3)c2)cc1 | -26.1 |
| COc1ccc2[nH]c(C(=O)N3CCC(CO)(Cc4cccc(C(F)(F)F)c4)CC3)c(C)c2c1 | 7.98 |
| CCn1c(N2CCN(C(=O)Nc3ccc(F)cc3)CC2)nc2ccccc21 | -68.2 |
| Cc1cc(C)c2cc(C(=O)Nc3ccc4c(c3)OCO4)[nH]c2c1 | 16.2 |
| COc1ccc(-c2cc(C(=O)NCc3cccs3)no2)cc1 | 7.1 |
| CCOC(=O)N1CCC(N2CCCC(C(=O)c3ccccc3OC)C2)CC1 (stereo not shown) | -67.7 |
| N#CCCn1ncn(-c2ccccc2)c1=S | 1.22 |
| O=C1CCC(C(=O)OCC(=O)c2c[nH]c3ccccc23)=NN1 | 1.19 |
| COc1ccccc1CNC(=O)c1ccccc1OCc1ccc(F)cc1 | -10 |
| CCOC(=O)c1ccc(CS(=O)c2ccc(Cl)cc2)o1 (stereo not shown) | -3.47 |
| O=C(NCc1cccc(F)c1)C1CCC(=O)N(CCc2cccc(F)c2)C1 (stereo not shown) | -30.7 |
| O=C(NCCNc1ccc(Cl)cc1[N+](=O)[O-])c1cccnc1 | -29.4 |
